This is one part of a sample in which hits are shown more often than they occur.
mHTT-CaM PPI inh = disrupts binding of mutant huntingtin to calmodulin | P42858 | AlphaScreen His-mHTT/GST-CaM binding, luminescence | inhibition, % at 15 µM | actives 3.6% (n = 190,000) | AID 1671202;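 further: 0% = both proteins with DMSO and 100% = one protein alone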
Pf apPOL block = Pf-apPOL DNA polymerase inhibition | Recombinant Pf-apPOL, molecular beacon fluorescence, 1.5 h | inhibition, % at 10 µM | actives 0.25% (n = 210,000) | AID 1794808
* hit, by the source's call. No stated cut-off is given here; in the data, active means inhibition above about 50%; inactive means the rest.

For N/C(=N\OS(=O)(=O)c1ccc(Cl)cc1)c1ccccn1 the results were mHTT-CaM PPI inh active and Pf apPOL block 4.
Cc1ccc(NC(=O)N2CCc3c(c(COCc4cccc(F)c4)nn3C)C2)c(Cl)c1 was read as mHTT-CaM PPI inh 20 and Pf apPOL block -5.
Cc1ccc(S(=O)(=O)N=C2C=CC(=O)C=C2)c(C)c1 was read as mHTT-CaM PPI inh 39 and Pf apPOL block -7.
Screening CCn1c(N2CCC(C(=O)NCc3ccc(F)cc3)CC2)cc(=O)n(C)c1=O returned mHTT-CaM PPI inh 42 and Pf apPOL block -5.
`COc1cccc(NC(=O)CN2CCN(C3c4ccccc4-c4ccccc43)CC2)c1` gave mHTT-CaM PPI inh 25 and Pf apPOL block 0.
c1ccc2c(Cc3c[nH]c4ccc(-c5ccncc5)cc34)c[nH]c2c1 was read as mHTT-CaM PPI inh 100* and Pf apPOL block 3.
For Cc1occc1C(=O)NCCN1CCOCC1 the results were mHTT-CaM PPI inh 5 and Pf apPOL block 1.
Screening COc1ccc(-c2c(C)oc3cc(OC(=O)C(C)C)ccc3c2=O)cc1OC returned mHTT-CaM PPI inh 84* and Pf apPOL block -7.
For O=C(COc1ccccc1)N1N=C(c2ccc(Br)cc2)CC1(O)C(F)(F)F (stereo unspecified) the results were mHTT-CaM PPI inh 28 and Pf apPOL block -4.
Cc1cc(C)nc(SCc2cc(=O)c(OC(=O)c3cc4ccccc4o3)co2)n1 was read as mHTT-CaM PPI inh 92* and Pf apPOL block 2.
Cc1ccc(C)c(Cc2c(C)nc3c(C(=O)NC4CCCCC4)cnn3c2C)c1 was read as mHTT-CaM PPI inh -1 and Pf apPOL block 1.
`COCCN1C(=O)Cc2ccccc2C1C(=O)N1CCN(c2cccc(Cl)c2)CC1` (stereo unspecified) gave mHTT-CaM PPI inh 67* and Pf apPOL block -4.
For Cc1nc2c(C(=O)NC3CCCCC3)cnn2c(C)c1Cc1ccc(Cl)cc1 the results were mHTT-CaM PPI inh -6 and Pf apPOL block -2.
Screening O=c1c(C=NCCCO)c(CSc2ccc(Cl)cc2)[nH]n1-c1nc2ccccc2s1 returned mHTT-CaM PPI inh 56* and Pf apPOL block 6.
COc1ccc(CC(=O)Nc2ccc3c(c2)Cc2ccccc2-3)cc1OC was read as mHTT-CaM PPI inh -3 and Pf apPOL block -2.
COc1ccc(C2SCCN2S(=O)(=O)c2cccc(C)c2)cc1[N+](=O)[O-] (stereo unspecified) was read as mHTT-CaM PPI inh 8 and Pf apPOL block 2.
COc1cccc(CNC(=O)C2(C)CCCN(C(=O)Nc3ccc(OC)c(OC)c3)C2)c1 (stereo unspecified) was read as mHTT-CaM PPI inh -5 and Pf apPOL block 9.
Screening O=C(NCC(=O)N1CCN(Cc2ccccc2)CC1)C1CCCCC1 returned mHTT-CaM PPI inh -16 and Pf apPOL block -7.
`N#CC1=C(N)SC(N)=C(C#N)C1c1ccc(Cl)cc1Cl` gave mHTT-CaM PPI inh 8 and Pf apPOL block -8.
`CCN1c2cc(C)ccc2-n2cccc2C12CCN(C(=O)c1ccc(F)cc1)CC2` gave mHTT-CaM PPI inh 85* and Pf apPOL block 1.
`CCCC(=O)NC(c1cccs1)c1cc([N+](=O)[O-])c2cccnc2c1O` (stereo unspecified) gave mHTT-CaM PPI inh 100* and Pf apPOL block 5.
O=C(Nc1ccc(F)c(Cl)c1)N1CCCC1c1ccc(F)cc1 (stereo unspecified) was read as mHTT-CaM PPI inh -8 and Pf apPOL block 2.
For O=[N+]([O-])c1ccc(Nc2nc(-c3ccccn3)cs2)cc1 the results were mHTT-CaM PPI inh 48 and Pf apPOL block 5.
`CCOc1ccc(CNS(=O)(=O)c2ccc3[nH]c(=O)sc3c2)cc1OC` gave mHTT-CaM PPI inh 0 and Pf apPOL block 0.
`COc1ccccc1-c1nnc(NC(=O)c2ccc3c(c2)CCCC3)o1` gave mHTT-CaM PPI inh -2 and Pf apPOL block -6.
For O=[N+]([O-])c1cc2c(cc1CN1CCN(c3ccc(F)cc3)CC1)OCO2 the results were mHTT-CaM PPI inh 30 and Pf apPOL block 0.
Screening Nc1nnnn1/N=C/c1cc(Br)ccc1O returned mHTT-CaM PPI inh active.
COc1cc(C(CCN2CCCCC2)c2c(OC)cc(OC)c3c(-c4ccccc4)cc(=O)oc23)cc(OC)c1OC (stereo unspecified) was read as mHTT-CaM PPI inh 67* and Pf apPOL block -16.
Screening Cc1cc2[nH]c(C(=O)Nc3ccccc3C)c(CN3CCCC3)c2s1 returned mHTT-CaM PPI inh 9 and Pf apPOL block 7.
Screening COc1cccc(C(C)NC(=O)c2c(C)noc2-c2cccc(F)c2)c1 (stereo unspecified) returned mHTT-CaM PPI inh -10 and Pf apPOL block -4.
COc1cc(/C=C2/SC(c3ccc(C)cc3)=NC2=O)cc(OC)c1O was read as mHTT-CaM PPI inh 42 and Pf apPOL block 5.
For COc1ccc(C)cc1NC(=O)C(=O)NCCc1ccc(S(N)(=O)=O)cc1 the results were mHTT-CaM PPI inh 1 and Pf apPOL block -4.
`CSc1nc(Sc2n[nH]c(-c3ccccc3)n2)cc(Sc2n[nH]c(-c3ccccc3)n2)n1` gave Pf apPOL block -12.
COc1ccc(-c2noc(C3CCN(CC(=O)Nc4ccccc4C)CC3)n2)cc1 was read as mHTT-CaM PPI inh 66* and Pf apPOL block -2.
For COc1cccc(-n2nc(C(=O)N(C)Cc3ccccc3)c3ccccc3c2=O)c1 the results were mHTT-CaM PPI inh 17 and Pf apPOL block -5.
Screening CCCc1nc(-c2ccc(C)cc2)no1 returned mHTT-CaM PPI inh 0 and Pf apPOL block -2.
`COc1ccc(CNc2ccc(F)c(Cl)c2)c(OC)c1` gave mHTT-CaM PPI inh 31 and Pf apPOL block 0.
CC1=C(C(=O)Nc2ccccn2)C(c2ccc(OCc3ccccc3)cc2)n2ncnc2N1 (stereo unspecified) was read as mHTT-CaM PPI inh 27 and Pf apPOL block 1.
Screening Cc1ccc(CNC(=O)CN2CCC3(CC2)N=C(c2ccc(C)cc2)C(=O)N3)cc1 returned mHTT-CaM PPI inh 50 and Pf apPOL block 1.
`CCOc1ccccc1NC(=O)CN(c1ccc(F)cc1)S(C)(=O)=O` gave mHTT-CaM PPI inh -4 and Pf apPOL block 66*.
For Cn1nccc1C(=O)N1CCC(CCOCc2cccc(F)c2)CC1 the results were mHTT-CaM PPI inh -4 and Pf apPOL block -4.
Screening CCOc1cc2c(c([N+](=O)[O-])c1)NC(c1cccc([N+](=O)[O-])c1)C1CC=CC21 (stereo unspecified) returned mHTT-CaM PPI inh 41 and Pf apPOL block 3.
NC(=S)NN=Cc1cccc([N+](=O)[O-])c1 was read as mHTT-CaM PPI inh 0 and Pf apPOL block 79*.
C=CCOc1ccc(C=Nc2ccc(C(C)C)cc2)c(O)c1 was read as mHTT-CaM PPI inh 2 and Pf apPOL block 4.
Screening Cc1ccc2n1CCN(C(=O)Nc1cccc(C(F)(F)F)c1)C2C(C)C (stereo unspecified) returned mHTT-CaM PPI inh 74* and Pf apPOL block -3.
For CC1(C)CC(=O)C(C2CC(c3ccccc3)OC3=C2C(=O)CC(C)(C)C3)C(=O)C1 (stereo unspecified) the results were mHTT-CaM PPI inh 0 and Pf apPOL block -1.
Screening O=C1N(Cc2cc(=O)n3ccccc3n2)c2ccccc2C12OCCCO2 returned mHTT-CaM PPI inh 52* and Pf apPOL block -8.
Screening CNc1ccc([N+](=O)[O-])cc1-n1cnc(-c2ccccc2)c1 returned mHTT-CaM PPI inh 7 and Pf apPOL block -5.
`CN(C)c1ccc(C(CNC(=O)c2ccccc2[N+](=O)[O-])N2CCc3ccccc3C2)cc1` (stereo unspecified) gave mHTT-CaM PPI inh 66* and Pf apPOL block -5.
Cc1n[nH]c(C)c1Sc1ccccc1N=Cc1cccs1 was read as mHTT-CaM PPI inh 12 and Pf apPOL block -5.
`CC(C)n1c(=O)c(NCc2ccc(F)c(Cl)c2)nc2ccncc21` gave mHTT-CaM PPI inh 87* and Pf apPOL block -16.
COc1ccc(-n2c(C)c3c(C)nnc(C)c3c2C)cc1OC was read as mHTT-CaM PPI inh 5 and Pf apPOL block 3.

Assay outcomes as filed in PubChem BioAssay.
